PubChem BioAssay (Tox21)
Where “and” joins values, the source holds several entries; their conditions need not be identical. Equal entries are not always repeated. Some structures have more than one record in an assay (separate samples or runs), and their calls can disagree. Calls of active or inactive are those of the source. Unless noted, calls come from the whole dose curve; as a rule, active = well fitted curve in the direction sought with a large enough effect in the repeat runs; inconclusive = weak or mixed curves; inactive = no such curve, though single readings can be large; an effect the other way counts as inactive or inconclusive.

Tests used:
[1] = qHTS assay for identifying genotoxic compounds that show differential cytotoxicity against isogenic chicken DT40 cell lines with known DNA damage response pathways - wild type cell line (AID 743012); note: nearly all actives have a fitted effect of over 60% in size; note: potency is the fitted concentration of half-maximal effect
Method in brief: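 Wild type DT40, 300 cells/well, ~0.5 h settle at 37 C/5% CO2; compounds in DMSO added by pintool; 40 h at 37 C/5% CO2; CellTiter-Glo, 30 min RT; luminescence.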

[2] = qHTS assay for identifying genotoxic compounds that show differential cytotoxicity against isogenic chicken DT40 cell lines with known DNA damage response pathways - Rev3 mutant cell line (AID 743014); note: nearly all actives have a fitted effect of over 55% in size; note: potency is the fitted concentration of half-maximal effect
[3] = qHTS assay for identifying genotoxic compounds that show differential cytotoxicity against isogenic chicken DT40 cell lines with known DNA damage response pathways - Rad54/Ku70 mutant cell line (AID 743015); note: potency is the fitted concentration of half-maximal effect; nearly all actives have a fitted effect of over 60% in size
[4] = qHTS assay to identify small molecule antagonists of the androgen receptor (AR) signaling pathway - cell viability counter screen (AID 743033; note: nearly all actives have a fitted effect of over 45% in size; note: potency is the fitted concentration of half-maximal effect)
[5] = molecular target: Androgen receptor (Homo sapiens) (UniProt P10275); assay: qHTS assay to identify small molecule agonists of the androgen receptor (AR) signaling pathway (AID 743036; active = well fitted activation curve with a large enough effect in the signal ratio in the repeat runs, with a control signal flat, not every such curve was filed as active; inconclusive = weak or mixed curves, or effect the other way; inactive = no such curve, though single readings can be large or run the other way; the % refers to the signal ratio; note: % is set by controls: 0 for no effect and ±100 for the full control effect)
Chain of Androgen receptor (Homo sapiens) (P10275 whole entry, looked up): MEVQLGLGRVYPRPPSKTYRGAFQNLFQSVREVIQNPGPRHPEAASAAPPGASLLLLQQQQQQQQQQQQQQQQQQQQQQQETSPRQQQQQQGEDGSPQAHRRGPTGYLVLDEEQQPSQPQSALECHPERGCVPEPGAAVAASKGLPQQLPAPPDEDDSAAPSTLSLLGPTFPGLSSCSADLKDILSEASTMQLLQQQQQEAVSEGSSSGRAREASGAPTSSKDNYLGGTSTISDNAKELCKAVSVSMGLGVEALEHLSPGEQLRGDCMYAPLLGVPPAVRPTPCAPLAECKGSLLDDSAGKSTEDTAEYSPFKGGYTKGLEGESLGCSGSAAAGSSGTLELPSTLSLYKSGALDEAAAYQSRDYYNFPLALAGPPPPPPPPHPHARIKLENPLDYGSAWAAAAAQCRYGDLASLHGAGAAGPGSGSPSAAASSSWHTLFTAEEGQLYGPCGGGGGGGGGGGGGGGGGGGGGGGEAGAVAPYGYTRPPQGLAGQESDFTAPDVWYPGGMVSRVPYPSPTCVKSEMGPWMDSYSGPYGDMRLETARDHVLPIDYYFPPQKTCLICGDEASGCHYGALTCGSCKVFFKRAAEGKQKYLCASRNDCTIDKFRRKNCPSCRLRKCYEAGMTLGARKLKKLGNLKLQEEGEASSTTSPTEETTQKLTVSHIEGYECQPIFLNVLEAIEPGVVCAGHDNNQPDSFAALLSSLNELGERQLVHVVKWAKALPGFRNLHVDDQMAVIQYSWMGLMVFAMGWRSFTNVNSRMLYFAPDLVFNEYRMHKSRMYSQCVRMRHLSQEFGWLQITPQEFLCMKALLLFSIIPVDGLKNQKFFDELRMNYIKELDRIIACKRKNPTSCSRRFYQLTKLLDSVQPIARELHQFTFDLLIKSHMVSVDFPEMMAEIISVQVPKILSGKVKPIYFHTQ
Method in brief: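 Reporter line: GeneBLAzer AR-UAS-bla-GripTite (HEK293). Steps: plate cells, 4 h rest, add compounds, 16 h at 37C, add LiveBLAzer B/G substrate, 2 h at RT, read fluorescence.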

[6] = molecular target: Androgen receptor (Homo sapiens) (UniProt P10275); assay: qHTS assay to identify small molecule agonists of the androgen receptor (AR) signaling pathway using the MDA cell line (AID 743040; note: % is set by controls: 0 for no effect and ±100 for the full control effect; nearly all actives have a fitted effect of over 20% in size)
Method in brief: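 Cells plated, 5 h at 37C/0% CO2; compound or DMSO pinned; 16 h at 37C; ONE-Glo added; luminescence measured after 30 min at room temperature. Reporter line: MDA-kb2 with MMTV-luciferase responsive to AR and GR.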

[7] = qHTS assay to identify small molecule antagonists of the androgen receptor (AR) signaling pathway using the MDA cell line - cell viability counter screen (AID 743041; note: nearly all actives have a fitted effect of over 45% in size; note: potency is the fitted concentration of half-maximal effect)
Method in brief: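 Cells were plated at 3,000 per well and left 5 h. Compounds in DMSO were then pinned in, followed by R1881. After 16 h at 37C, CellTiter-Fluor fluorescence gave viability.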

[8] = molecular target: Androgen receptor (Homo sapiens) (UniProt P10275); assay: qHTS assay to identify small molecule antagonists of the androgen receptor (AR) signaling pathway using the MDA cell line (AID 743042; note: nearly all actives have a fitted effect of over 55% in size; note: potency is the fitted concentration of half-maximal effect)
Method in brief: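 Antagonist mode: compounds plus R1881 agonist added to MDA-kb2 AR-luc cells, incubated 16 h at 37C. Luciferase reporter luminescence quantified, with multiplexed CellTiter-Fluor readout for cell viability.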

[9] = qHTS assay to identify small molecule antagonists of the thyroid receptor (TR) signaling pathway - cell viability counter screen (AID 743064); note: nearly all actives have a fitted effect of over 50% in size; note: potency is the fitted concentration of half-maximal effect
Method in brief: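 Plate GH3.TRE-Luc cells; incubate 4 h at 37 °C; add compound, then T3 to 1 nM final; incubate 23.5 h; add CellTiter-Fluor; incubate 30 min at 37 °C, 5% CO2; read fluorescence.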

[10] = qHTS assay to identify small molecule antagonists of the thyroid receptor (TR) signaling pathway (AID 743065); note: nearly all actives have a fitted effect of over 55% in size; note: potency is the fitted concentration of half-maximal effect
Method in brief: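 Antagonism measured as loss of luciferase signal in GH3 cells stably carrying a TRE-luciferase reporter, co-treated with compound and T3 (1 nM final) for 23.5 h at 37 C. Viability was read in the same well by CellTiter-Fluor.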

[11] = tested on: thyroid hormone receptor (rat, GH3 cells); assay: qHTS assay to identify small molecule agonists of the thyroid receptor (TR) signaling pathway (AID 743066; calls by dose curve; note: % is set by controls: 0 for no effect and ±100 for the full control effect)
[12] = qHTS assay to identify small molecule antagonists of the estrogen receptor alpha (ER-alpha) signaling pathway - cell viability counter screen (AID 743074; calls by dose curve;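 note: HEK293 cells carrying ER-alpha-UAS-bla reporter stimulated with 17beta-estradiol; nearly all actives have a fitted effect of over 45% in size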; note: potency is the fitted concentration of half-maximal effect)
[13] = molecular target: Estrogen receptor (Homo sapiens) (UniProt P03372); assay: qHTS assay to identify small molecule agonists of the estrogen receptor alpha (ER-alpha) signaling pathway (AID 743075; calls by dose curve;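 note: HEK293 GripTite cells with ER-alpha and UAS-driven beta-lactamase reporter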; note: potency is the fitted concentration of half-maximal effect; for activation: % is set by controls: 0 for no effect and ±100 for the full control effect); conditions: HEK293 ER-alpha-UAS-bla, beta-lactamase FRET ratio, 18 h; activation: at 70.1 µM (top of the series)
Chain of Estrogen receptor (Homo sapiens) (P03372 whole entry, looked up): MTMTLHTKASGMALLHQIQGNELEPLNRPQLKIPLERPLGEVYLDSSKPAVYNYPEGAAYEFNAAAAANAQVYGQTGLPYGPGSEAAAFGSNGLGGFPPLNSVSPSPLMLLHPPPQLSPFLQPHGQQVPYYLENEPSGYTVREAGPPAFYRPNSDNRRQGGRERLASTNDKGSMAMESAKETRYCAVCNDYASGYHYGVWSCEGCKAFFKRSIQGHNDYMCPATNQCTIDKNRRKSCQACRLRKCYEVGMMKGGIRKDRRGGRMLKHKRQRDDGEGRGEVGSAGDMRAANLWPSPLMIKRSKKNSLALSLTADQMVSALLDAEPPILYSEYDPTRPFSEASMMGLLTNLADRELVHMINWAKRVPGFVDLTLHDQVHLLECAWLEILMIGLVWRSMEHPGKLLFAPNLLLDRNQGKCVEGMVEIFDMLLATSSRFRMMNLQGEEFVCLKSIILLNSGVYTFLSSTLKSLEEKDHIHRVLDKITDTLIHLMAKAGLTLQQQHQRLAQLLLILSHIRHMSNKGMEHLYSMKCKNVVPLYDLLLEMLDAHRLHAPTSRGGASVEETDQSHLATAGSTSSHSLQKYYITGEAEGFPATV

[14] = molecular target: Estrogen receptor (Homo sapiens) (UniProt P03372); assay: qHTS assay to identify small molecule agonists of the estrogen receptor alpha (ER-alpha) signaling pathway using the BG1 cell line (AID 743079); conditions: BG1Luc4E2 cells, ERE-luciferase agonist, 22 h; note: nearly all actives have a fitted effect of over 20% in size; note: potency is the fitted concentration of half-maximal effect; for activation: % is set by controls: 0 for no effect and ±100 for the full control effect
[15] = qHTS assay to identify small molecule antagonists of the estrogen receptor alpha (ER-alpha) signaling pathway using the BG1 cell line - cell viability counter screen (AID 743081);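 note: compound given together with 17beta-estradiol as the ER stimulus; nearly all actives have a fitted effect of over 45% in size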; note: potency is the fitted concentration of half-maximal effect
[16] = molecular target: Estrogen receptor (Homo sapiens) (UniProt P03372); assay: qHTS assay to identify small molecule antagonists of the estrogen receptor alpha (ER-alpha) signaling pathway (AID 743069; active = well fitted curve in the direction sought with a large enough effect in the signal ratio in the repeat runs, not every such curve was filed as active; inconclusive = weak or mixed curves, or effect the other way; inactive = no such curve, though single readings can be large or run the other way; the % refers to the signal ratio; note: potency is the fitted concentration of half-maximal effect)
Method in brief: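 ER-alpha-UAS-bla GripTite HEK293 line; 2% charcoal-stripped FBS overnight; plated, 4 hr 37C/5% CO2; cpd in DMSO + 17beta-estradiol, 18 hr 37C; LiveBLAzer B/G FRET substrate 2 hr RT; fluorescence intensity.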

[17] = qHTS assay to identify small molecule antagonists of the estrogen receptor alpha (ER-alpha) signaling pathway using the BG1 cell line (AID 743080; calls by dose curve;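 note: BG1 cells stimulated with 17beta-estradiol alongside compound; nearly all actives have a fitted effect of over 25% in size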; note: potency is the fitted concentration of half-maximal effect)
Method in brief: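 Seeding, 24 h rest, compound transfer from DMSO, 17beta-estradiol addition, 21.5 h incubation, CellTiter-Fluor (30 min, 37 C), then ONE-Glo (30 min, room temperature): this sequence was run on BG1-Luc-4E2 reporter cells.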

[18] = molecular target: Aromatase (Homo sapiens) (UniProt P11511); assay: qHTS assay to identify aromatase inhibitors (AID 743083); note: nearly all actives have a fitted effect of over 55% in size; note: potency is the fitted concentration of half-maximal effect
Chain of Aromatase (Homo sapiens) (P11511 whole entry, looked up): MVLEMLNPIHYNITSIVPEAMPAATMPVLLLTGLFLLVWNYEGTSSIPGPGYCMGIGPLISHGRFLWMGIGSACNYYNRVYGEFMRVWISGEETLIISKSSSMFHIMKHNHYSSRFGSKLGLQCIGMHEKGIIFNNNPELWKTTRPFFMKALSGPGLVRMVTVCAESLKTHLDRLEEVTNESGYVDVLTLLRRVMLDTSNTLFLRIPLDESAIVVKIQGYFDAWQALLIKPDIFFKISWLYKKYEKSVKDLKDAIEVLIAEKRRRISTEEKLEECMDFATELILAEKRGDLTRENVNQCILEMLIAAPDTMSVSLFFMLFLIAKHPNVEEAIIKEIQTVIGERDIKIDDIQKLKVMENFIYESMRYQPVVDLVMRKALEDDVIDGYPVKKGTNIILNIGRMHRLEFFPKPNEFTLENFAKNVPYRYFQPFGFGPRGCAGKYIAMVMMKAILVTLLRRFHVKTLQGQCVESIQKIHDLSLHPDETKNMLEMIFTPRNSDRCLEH

[19] = molecular target: Androgen receptor (Homo sapiens) (UniProt P10275); assay: qHTS assay to identify small molecule antagonists of the androgen receptor (AR) signaling pathway (AID 743035; active = well fitted inhibition curve with a large enough effect in the signal ratio in the repeat runs, not every such curve was filed as active; inconclusive = weak or mixed curves, or effect the other way; inactive = no such curve, though single readings can be large or run the other way; the % refers to the signal ratio; note: potency is the fitted concentration of half-maximal effect)
Method in brief: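 Fluorescence from a beta-lactamase FRET substrate (LiveBLAzer B/G, 2 h, room temperature) measured inhibition of R1881-stimulated signaling in GeneBLAzer AR-UAS-bla HEK293 cells exposed to compound for 16 h at 37C.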

CCCCCCOC(=O)c1ccc(O)cc1
active: Potency [2] 48.6 µM | Potency [3] 48.6 µM | Potency [13] 49 µM [inconclusive] and 24.5 µM [inconclusive] | Potency [14] 5.45 µM and 17.2 µM
21.7 µM (active) and inactive: Potency [1]
inactive: Potency [4] | Potency [5] | Potency [6] | Potency [7] | Potency [8] | Potency [9] | Potency [10] | Potency [11] | Potency [12] | Potency [15]

CCCCCCCCS(=O)C(C)Cc1ccc2c(c1)OCO2 (centres undefined)
inactive: Potency [5] | Potency [6] | Potency [11] | Potency [12] | Potency [13] | Potency [15]
active: Potency [2] 69.9 µM | Potency [3] 69.9 µM | Potency [9] 69.9 µM | Potency [10] 62.3 µM

O=c1[nH]sc2ccccc12
inactive: Potency [16] | Potency [12] | Potency [13] | activation ([14]; at 70.3 µM (top of the series)) -22% | Potency [17] | Potency [15]
active: Potency [1] 0.433 µM | Potency [2] 0.433 µM | Potency [3] 0.686 µM | Potency [4] 24.5 µM | Potency [9] 5.45 µM | Potency [10] 3.06 µM | Potency [18] 30.6 µM

OCc1c[nH]c2ccccc12
inactive: Potency [6] | Potency [11]
active: Potency [1] 30.6 µM | Potency [2] 51.4 µM | Potency [3] 64.8 µM | Potency [9] 62.9 µM | Potency [10] 54.5 µM | Potency [13] 4.36 µM [fluorescent] | Potency [18] 33.4 µM

C=C(C)C(=O)OCC(O)COc1ccc(C(C)(C)c2ccc(OCC(O)COC(=O)C(=C)C)cc2)cc1 (centres undefined)
active: Potency [1] 5.45 µM | Potency [2] 6.86 µM | Potency [3] 6.86 µM | Potency [4] 24.5 µM | Potency [7] 21.7 µM | Potency [10] 61.1 µM | Potency [12] 43.6 µM | Potency [18] 30.6 µM
inactive: Potency [11] | Potency [13]

O=C(Nc1cccc([N+](=O)[O-])c1)c1cc2ccccc2cc1O
active: Potency [1] 2.17 µM | Potency [2] 2.17 µM | Potency [3] 2.17 µM | Potency [4] 1.38 µM | Potency [7] 10.9 µM | Potency [8] 6.86 µM | Potency [9] 1.72 µM | Potency [10] 0.864 µM | Potency [12] 49 µM | Potency [17] 8.63 µM | Potency [18] 2.73 µM
inactive: Potency [5] | Potency [6] | Potency [11] | Potency [13]

O=C1C=CC(=O)N1c1ccc(Cc2ccc(N3C(=O)C=CC3=O)cc2)cc1
inactive: Potency [11] | Potency [15]
active: Potency [1] 0.969 µM | Potency [2] 1.22 µM | Potency [3] 1.54 µM | Potency [4] 17.4 µM | Potency [7] 54.5 µM | Potency [9] 10.9 µM | Potency [10] 8.63 µM | Potency [12] 21.9 µM | Potency [18] 9.69 µM

CC(C)(C)NC(=O)[C@@H]1C[C@@H]2CCCC[C@@H]2CN1C[C@@H](O)[C@H](Cc1ccccc1)NC(=O)[C@H](CC(N)=O)NC(=O)c1ccc2ccccc2n1
active: Potency [2] 13.3 µM | Potency [3] 16.8 µM and 55.2 µM | Potency [4] 49.6 µM | Potency [9] 13.3 µM and 24.7 µM | Potency [10] 21.1 µM and 31 µM | Potency [15] 23.7 µM and 49.2 µM | Potency [18] 29.8 µM and 31 µM
inactive: Potency [13]

CC1(C)CCC(C)(C)c2cc(C(=O)Nc3ccc(C(=O)O)cc3)ccc21
inactive: Potency [5] | Potency [6] | Potency [12] | Potency [13] | Potency [15] | Potency [18]
active: Potency [1] 24.3 µM | Potency [2] 19.3 µM | Potency [3] 21.7 µM | Potency [19] 49 µM | Potency [9] 68.6 µM | Potency [10] 48.6 µM | Potency [17] 0.0043 µM

Cc1ccc(O)c(C(C)(C)C)c1
active: Potency [2] 13.7 µM | Potency [3] 15.3 µM | Potency [4] 15.5 µM
15.3 µM (active) and inactive: Potency [18]
inactive: Potency [11]
27.3 µM (active) and inactive: Potency [1]
61 µM (active) and inactive: Potency [15]
17.2 µM (active) and inactive: Potency [9]

C/C=C1/C(=O)C[C@H]2[C@@H]3CCC4=CC(=O)CC[C@]4(C)[C@H]3CC[C@]12C
active: Potency [1] 21.6 µM | Potency [2] 13.6 µM | Potency [3] 19.3 µM | Potency [10] 9.66 µM
inactive: Potency [7] | Potency [9] | Potency [11] | Potency [12] | Potency [13] | Potency [15]

O=C(Nc1cccc(C(F)(F)F)c1)c1cc(Br)cc(Br)c1O
active: Potency [1] 5.31 µM and 6.11 µM | Potency [2] 5.96 µM and 7.7 µM | Potency [3] 6.68 µM and 4.86 µM | Potency [4] 4.25 µM and 4.36 µM | Potency [7] 11.9 µM and 10.9 µM | Potency [9] 5.96 µM and 2.43 µM | Potency [10] 2.98 µM and 1.09 µM | Potency [12] 1.34 µM and 977 nM | Potency [18] 11.9 µM and 4.86 µM
inactive: Potency [13]

CCCCC(CC)COP(=O)(O)OCC(CC)CCCC (centres undefined)
active: Potency [9] 27.4 µM | Potency [10] 61.3 µM | Potency [16] 4.36 µM [inconclusive] | Potency [12] 39 µM
inactive: Potency [2] | Potency [4] | Potency [7] | Potency [11] | Potency [13] | Potency [17] | Potency [15] | Potency [18]
